Assay [1] can be described thus: antimalarial activity against Dd2 strain (AID 2302;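 active = growth inhibition above 50% at the single 2 µM test dose, taken to imply half-maximal potency below 2 µM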;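 note: 0% = DMSO untreated growth and 100% = chloroquine plus artemisinin killed control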). As to conditions: P. falciparum Dd2 in RBCs, LDH growth readout, 72 h; at 2 µM; stronger effect = higher value.
Assay [2] in a line: human hepatoma cell viability loss – ATP luminescence, cytotoxicity control for P. falciparum antimalarial project, primary screen (AID 2303;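 active = inhibition above 50%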;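 note: 0% = DMSO wells and 100% = digitonin-killed cells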). As to conditions: HepG2 viability, 24-48 h, at 10 µM, stronger effect = higher value.
Assay [3] deals with L-lactate dehydrogenase (Plasmodium falciparum (isolate CDC / Honduras)) (UniProt Q27743). The assay can be described thus: PfLDH activity inhibition – cell lysate, 3D7 strain, counter-screen for P. falciparum growth inhibition project (AID 2304).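 Note: 0% = vehicle and 100% = reference inhibitor.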 As to conditions: P. falciparum 3D7 crude extract, LDH APAD/NBT absorbance; at 2 µM; stronger effect = higher value. On the technique in general: The purpose of a counterscreen is to sort out artefacts and off-target activity.
Sequence of L-lactate dehydrogenase (Plasmodium falciparum (isolate CDC / Honduras)) (Q27743 whole entry, looked up): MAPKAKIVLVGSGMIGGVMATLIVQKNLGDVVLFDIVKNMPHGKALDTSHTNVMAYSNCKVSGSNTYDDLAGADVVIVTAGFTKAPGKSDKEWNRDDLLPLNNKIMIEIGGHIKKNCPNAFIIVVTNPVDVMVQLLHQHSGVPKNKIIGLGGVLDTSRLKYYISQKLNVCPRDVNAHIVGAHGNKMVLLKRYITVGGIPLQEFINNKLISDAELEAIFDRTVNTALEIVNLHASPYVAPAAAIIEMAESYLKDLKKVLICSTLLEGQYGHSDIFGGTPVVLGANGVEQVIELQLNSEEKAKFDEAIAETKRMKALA

Assay [4] in a line: inhibition of 3D7 malaria parasite growth – strain 3D7 (AID 2306).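 Note: 0% = DMSO wells and 100% = chloroquine plus artemisinin control wells.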 As to conditions: P. falciparum 3D7 erythrocytic growth, LDH absorbance, 72 h; at 2 µM; stronger effect = higher value.
Assay [5] addresses Calcium-dependent protein kinase 1 (Plasmodium falciparum (isolate 3D7)) (UniProt P62344). The assay can be described thus: PfCDPK1 kinase inhibitors, biochemical, TCAMS library (AID 1159585; cut-off not given, nearly all actives have IC50 up to about 0.98 µM;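 note: inhibitors leave more ATP so luminescence rises with inhibition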). As to conditions: recombinant PfCDPK1, Kinase-Glo ATP depletion luminescence. Background: Kinase-Glo reads ATP consumption through a luciferase reaction.
For assay [6], the target named is Plasmodium falciparum protein kinase 6 (PK6, PF3D7_1337100) (UniProt Q8IDW1). The assay can be described thus: PfPK6 kinase inhibitors, biochemical, TCAMS library (AID 1159586). As to conditions: recombinant PfPK6, Kinase-Glo ATP depletion luminescence.
Sequence of Plasmodium falciparum protein kinase 6 (PK6, PF3D7_1337100) (Q8IDW1 1-305): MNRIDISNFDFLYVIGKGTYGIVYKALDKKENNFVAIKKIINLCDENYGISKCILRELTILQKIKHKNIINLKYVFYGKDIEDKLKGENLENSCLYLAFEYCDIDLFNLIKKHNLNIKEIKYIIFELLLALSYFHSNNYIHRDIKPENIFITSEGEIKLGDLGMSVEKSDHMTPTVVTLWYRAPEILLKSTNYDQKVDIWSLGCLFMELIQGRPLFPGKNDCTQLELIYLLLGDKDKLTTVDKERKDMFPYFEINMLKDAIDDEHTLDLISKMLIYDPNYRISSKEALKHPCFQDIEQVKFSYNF
In assay [7] the target is Protein kinase 7 (PK7), Plasmodium falciparum 3D7 (PF3D7_0213400) (UniProt Q7YTF7). The assay can be described thus: inhibition of Plasmodium PK7 catalytic activity – biochemical, TCAMS antimalarial set, Kinase-Glo luminescence (AID 1159587). As to conditions: recombinant PfPK7, Kinase-Glo ATP depletion luminescence.
Sequence of Protein kinase 7 (PK7), Plasmodium falciparum 3D7 (PF3D7_0213400) (Q7YTF7 1-343): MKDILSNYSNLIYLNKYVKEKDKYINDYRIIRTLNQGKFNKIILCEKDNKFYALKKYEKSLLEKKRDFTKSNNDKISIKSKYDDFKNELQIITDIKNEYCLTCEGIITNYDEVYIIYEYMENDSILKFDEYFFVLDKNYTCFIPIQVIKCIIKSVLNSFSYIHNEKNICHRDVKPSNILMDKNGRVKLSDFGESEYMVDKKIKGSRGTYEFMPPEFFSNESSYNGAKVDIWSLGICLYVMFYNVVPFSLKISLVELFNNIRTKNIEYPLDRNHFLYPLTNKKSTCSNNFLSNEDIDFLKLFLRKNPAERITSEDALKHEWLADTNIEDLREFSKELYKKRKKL
For assay [8], the target named is Calcium-dependent protein kinase 4 (Plasmodium falciparum (isolate 3D7)) (UniProt Q8IBS5). Description: PfCDPK4 kinase inhibitors, biochemical, TCAMS library (AID 1159588; cut-off not given, nearly all actives have IC50 up to about 0.91 µM). As to conditions: recombinant PfCDPK4, Kinase-Glo ATP depletion luminescence.
Sequence of Calcium-dependent protein kinase 4 (Plasmodium falciparum (isolate 3D7)) (Q8IBS5 whole entry, looked up): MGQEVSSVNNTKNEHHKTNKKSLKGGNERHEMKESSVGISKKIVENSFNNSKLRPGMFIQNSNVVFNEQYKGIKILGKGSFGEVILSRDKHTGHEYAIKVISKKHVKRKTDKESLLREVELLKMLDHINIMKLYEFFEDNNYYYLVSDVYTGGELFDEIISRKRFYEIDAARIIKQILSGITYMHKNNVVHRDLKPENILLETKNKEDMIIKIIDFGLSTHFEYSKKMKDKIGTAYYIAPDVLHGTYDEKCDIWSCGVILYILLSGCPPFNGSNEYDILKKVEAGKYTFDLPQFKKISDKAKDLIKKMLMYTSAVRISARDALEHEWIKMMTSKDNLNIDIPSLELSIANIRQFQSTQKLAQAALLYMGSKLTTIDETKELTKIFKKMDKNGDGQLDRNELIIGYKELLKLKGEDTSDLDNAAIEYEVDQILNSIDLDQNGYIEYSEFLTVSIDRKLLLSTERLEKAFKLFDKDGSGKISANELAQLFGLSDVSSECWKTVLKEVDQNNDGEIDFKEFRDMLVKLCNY

Unmarked numbers belong to inactive results. For part of these data: Measured potencies and affinities stand elsewhere. Activity calls are given as the source filed them. Unless noted, the rule behind the calls is not given here. Non-standard residues stand in square brackets, D forms with d. Residues, ends and D or L forms follow the SMILES beside them. *: point of attachment. Butanoyl(4-(4-HOPh)) = O=C(CCCc1ccc(O)cc1)*

Sequence of Calcium-dependent protein kinase 1 (Plasmodium falciparum (isolate 3D7)) (P62344 whole entry, looked up): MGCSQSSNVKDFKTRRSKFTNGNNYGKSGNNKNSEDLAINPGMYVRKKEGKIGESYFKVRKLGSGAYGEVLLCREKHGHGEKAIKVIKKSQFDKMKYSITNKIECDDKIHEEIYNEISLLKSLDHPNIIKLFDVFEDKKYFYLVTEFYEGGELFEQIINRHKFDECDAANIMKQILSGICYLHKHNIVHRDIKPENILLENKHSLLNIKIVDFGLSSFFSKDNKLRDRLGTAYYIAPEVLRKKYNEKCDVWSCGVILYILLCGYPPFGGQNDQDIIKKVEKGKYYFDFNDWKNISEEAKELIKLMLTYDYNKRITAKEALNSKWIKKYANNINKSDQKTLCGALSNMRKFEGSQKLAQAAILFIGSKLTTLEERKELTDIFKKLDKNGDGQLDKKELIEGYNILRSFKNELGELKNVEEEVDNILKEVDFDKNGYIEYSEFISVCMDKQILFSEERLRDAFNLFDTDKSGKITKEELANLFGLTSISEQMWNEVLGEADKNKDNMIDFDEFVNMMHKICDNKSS

For the compound `COc1cccc(C(=O)NCc2cccs2)c1Oc1ccccc1`, the growth inhibition in assay [1] is 4%; in assay [4] it was 98% (active). The inhibition in assay [2] is -6%; in assay [3] it was -4%. Further, the outcome in assay [5], in assay [6], in assay [7] and in assay [8] was inactive.

As to `CC(C)C[C@@H](NC(=O)NC1CCC(CCN2[C@@H]3CC[C@H]2CC(OC(=O)C(CO)c2ccccc2)C3)CC1)C(O)(c1ccccc1)c1ccccc1` (stereo partly drawn), the growth inhibition is 71% (active) in assay [1] and 95% (active) in assay [4]. Further, the figures for the inhibition in assay [2] and in assay [3] were 21% and -6%, respectively. Moreover, the result in assay [5], in assay [6], in assay [7] and in assay [8] was inactive.

For `CC(C)c1ccc(S(=O)(=O)N(c2ccc3c(c2)OCO3)C2CCN(Cc3ccccc3)C2)cc1` (stereo not drawn), the growth inhibition in assay [1] was 92% (active); in assay [4] it was 100% (active). For the same compound, the figures for the inhibition in assay [2] and in assay [3] were 1% and 0%, respectively. Also, the outcome in assay [5], in assay [6], in assay [7] and in assay [8] was inactive.

As for `COc1ccc2nc(C)cc(NN=Cc3ccc(F)cc3)c2c1`, the growth inhibition in assay [1] was 99% (active); in assay [4], 100% (active). The inhibition in assay [2] was 5%; in assay [3], -8%. Also, the result in assay [5], in assay [6], in assay [7] and in assay [8] was inactive.

Regarding `CCN(C(=O)c1ccc(NC(=O)c2cccs2)cc1)c1nc2c(C)cccc2s1`, the growth inhibition in assay [1] is 85% (active); in assay [4], 89% (active). Besides, the inhibition in assay [2] was 24%; in assay [3], -3%. In addition, the result in assay [5], in assay [6], in assay [7] and in assay [8] was inactive.

On to `Clc1ccccc1CCNCC1CCN(CC2CCCCC2)CC1`, for which the growth inhibition was 38% in assay [1] and 97% (active) in assay [4]. The inhibition in assay [2] is 45%; in assay [3] it was -5%. The result in assay [5], in assay [6], in assay [7] and in assay [8] was inactive.

`Cc1[nH]c2ccc(-c3ccccc3)cc2c(=O)c1Br`: the growth inhibition in assay [1] and in assay [4] was 97% (active) in each case. The results for the inhibition in assay [2] and in assay [3] were -13% and 4%, respectively. For the same compound, the outcome in assay [5], in assay [6], in assay [7] and in assay [8] was inactive.

Regarding `CN1C(=O)C(=O)N(CCCCCON=C(N)N)C1=S`, the growth inhibition in assay [1] is 1%; in assay [4] it was 101% (active). Also, the inhibition in assay [2] is 21%; in assay [3], -1%. For the same compound, the outcome in assay [5], in assay [6], in assay [7] and in assay [8] was inactive.

As for `Nc1nc(N)c2c(ccc3nn(S(=O)(=O)N4CCCC4)cc32)n1`, the growth inhibition was 0% in assay [1] and 95% (active) in assay [4]. Besides, the inhibition in assay [2] was 69% (active); in assay [3] it was 9%. Besides, the outcome in assay [5], in assay [6], in assay [7] and in assay [8] was inactive.

For the compound `Cc1cccc2[nH]c(-c3ccc(-c4ccc(CN5CC(C)OC(C)C5)cc4)cc3)nc12` (stereo not drawn), the growth inhibition in assay [1] is 96% (active); in assay [4], 97% (active). Moreover, the inhibition in assay [2] is 37%; in assay [3], 3%. For the same compound, the result in assay [5], in assay [6], in assay [7] and in assay [8] was inactive.

`CCCCN1CC[C@@H](CCC(O)c2ccnc3ccc(OCCC(C)C)cc23)[C@@H](CC)C1` (stereo partly drawn): the growth inhibition in assay [1] was 90% (active); in assay [4], 94% (active). In addition, the inhibition was 22% in assay [2] and 2% in assay [3]. The result in assay [5], in assay [6], in assay [7] and in assay [8] was inactive.

As for `CN(C)CCOc1cc(NC(=O)Nc2ccc(-c3ccccc3)cc2)ccc1I`, the growth inhibition in assay [1] was 45%; in assay [4], 101% (active). Moreover, the inhibition in assay [2] is 9%; in assay [3] it was -3%. The outcome in assay [5], in assay [6], in assay [7] and in assay [8] was inactive.

In the case of `COc1cc2nc(N3CCN(c4cc(C)ccc4C)CC3)nc(N)c2cc1OC`, the growth inhibition in assay [1] was 12%; in assay [4], 98% (active). Moreover, the inhibition is 66% (active) in assay [2] and 5% in assay [3]. For the same compound, the outcome in assay [5], in assay [6], in assay [7] and in assay [8] was inactive.

Consider `CCCc1cc(OC)c(CC2c3cccc(O)c3CCN2C)cc1OC` (stereo not drawn), for which the growth inhibition in assay [1] was 99% (active); in assay [4], 100% (active). Besides, the inhibition in assay [2] was 3%; in assay [3], 0%. The outcome in assay [5], in assay [6], in assay [7] and in assay [8] was inactive.

In the case of `O=C(NCCN1CCCC1)c1ccc(-c2ccc(-c3nc4ccccc4[nH]3)s2)cc1`, the growth inhibition in assay [1] is 3%; in assay [4], 92% (active). Also, the figures for the inhibition in assay [2] and in assay [3] were 22% and -2%, respectively. For the same compound, the result in assay [5], in assay [6], in assay [7] and in assay [8] was inactive.

In the case of `CC1(C)N=C(N)N=C(N)N1c1ccc(Cl)c(Cl)c1`, the figures for the growth inhibition in assay [1] and in assay [4] were 56% (active) and 95% (active), respectively. For the same compound, the results for the inhibition in assay [2] and in assay [3] were 67% (active) and 0%, respectively. Besides, the result in assay [5], in assay [6], in assay [7] and in assay [8] was inactive.

As to `CC(C)[C@H](NC(=O)c1ccc(O)c(-c2cccc(C(F)(F)F)c2)c1)C(=O)NCCN1CCCCC1`, the growth inhibition is 29% in assay [1] and 99% (active) in assay [4]. Further, the inhibition is 3% in assay [2] and 2% in assay [3]. The outcome in assay [5], in assay [6], in assay [7] and in assay [8] was inactive.

For the compound `CCc1[nH]nc(C(=O)NC2CCN(CC3(c4ccc(OC)cc4)CCCCC3)CC2)c1C`, the growth inhibition in assay [1] and in assay [4] was 90% (active) throughout. Further, the inhibition in assay [2] is 2%; in assay [3], -1%. The outcome in assay [5], in assay [6], in assay [7] and in assay [8] was inactive.

On to `CN1CCN(CCCN(Cc2cccc(-c3ccc(CNC4CCCC4)cc3)c2)C(=O)/C=C/c2ccccc2)CC1`, for which the growth inhibition in assay [1] is 96% (active); in assay [4], 98% (active). Also, the inhibition in assay [2] is 62% (active); in assay [3], -2%. Also, the outcome in assay [5], in assay [6], in assay [7] and in assay [8] was inactive.

In the case of `COc1cc(NC(=O)/C=C/c2cccc3cc[nH]c23)ccc1OCCN(C(C)C)C(C)C`, the growth inhibition in assay [1] was 51% (active); in assay [4], 99% (active). The inhibition was 11% in assay [2] and 5% in assay [3]. Further, the result in assay [5], in assay [6], in assay [7] and in assay [8] was inactive.

Consider `O=C(NCC(=O)N1CCC[C@H]1C(=O)O)[C@@H](Cc1ccccc1)NC(=O)[C@@H]1CCCN1C(=O)CCCc1ccc(O)cc1` ({Butanoyl(4-(4-HOPh))}-P[dF]GP-OH), for which the growth inhibition in assay [1] was 1%; in assay [4] it was 81% (active). In addition, the inhibition was 1% in assay [2] and 3% in assay [3]. The outcome in assay [5], in assay [6], in assay [7] and in assay [8] was inactive.

Usually inhibition stands for the change of the read-out against control, counted positive when it falls.

Source of the values: PubChem BioAssay.
